Here are results for 69 sequences from PubChem BioAssay AID1508600 (Functional Genomics Laboratory (NCATS/FGL), 2020).

Out of some 53,000 sequences screened, about 3,700 (7%) were called active. The full list was thinned out, with actives kept by preference. A number with no mark means an inactive call.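 The calls were made as follows: active = gene knockdowns whose robust z-score for IL-1 alpha signal is at least 2 or at most -2, so actives lie on both sides; inactive = the rest.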

This experiment is described as follows: Components of the Cytosolic LPS Sensing Pathway: Gene Identification via Genome-wide siRNA Screen.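 Also: robust z of the log signal after scaling to non-targeting control siRNA wells of the plate.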 The settings on record: RAW264.7 macrophages, IL-1a HTRF, actives lie on both sides, screened at 100 nM (by protocol), cells primed 5 h with Pam3CSK4 first. The method in brief:
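Knockdown: 100 nM siRNA, 48h, RAW264.7. Stimulation: Pam3CSK4 5 h, then LipidA via TransIT-TKO 24 h. Output: supernatant IL-1a HTRF, negative-control-normalized, log robust z-score; viability by CellTiter-Glo.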
Background: Time-resolved FRET reads energy transfer from a long-lived donor to a nearby acceptor.
On to GGACCAUGUGGACUUUAGCTT against Sema7a, for which the z-score is -0.522. Turning to GGUAAAAAAUGCUUUCAACTT against Olfr1008, the z-score is 0.696. GGUAACAAAUGCUGUUUUATT against Cul1: the z-score was 0.459. On to CCCUACUCCUCAGAACUUATT against Tbc1d10a, for which the z-score is -0.499. With GCAUGUAGUUCAUCAGUACTT against Tubgcp5, the z-score was 0.874. As to GAAGUGAUGCUGCUAGUAGTT against A030005L19Rik, the z-score is -2.

Take GGCAACUUCAAGUCCAUAUTT against Pnma3: the z-score was 3.18 (active). With “CCUGACAUUCUUUAAUCCATT against Synb”, the z-score was 0.6. With GGGUAAAAGUAGCUGCCCUTT against Trp53inp2, the z-score was -0.401. CCAGUUGUGUGAAUUAUGUTT against Psmd2: the z-score is -2. In the case of GCCGCUUAAGAGGGAUUAUTT against Mrpl15, the z-score is -0.394.

In the case of GGUCUAUGAAGAGAAGACUTT against Mtres1, the z-score is 0.8. On to GGUGCUCAGCAUGUUUGCUTT against Avpr1b, for which the z-score was -1.06. Regarding GGAUGAGUAUGAGAGGAAUTT against Dcp1a, the z-score was 2.51 (active). As to GGUUUAGGUUUCAUAAUCCTT against Ostc, the z-score is -0.338. In the case of GGCUUUAGGAAGAUCCUUGTT against Ilf2, the z-score was -0.538. CCUUGUGAUGUUUAAAGACTT against Abcg1: the z-score was 0.293. With GCUAGAAGCUUUCUAUUCUTT against Hsph1, the z-score was 1.68.

Consider GCUGGAUCCAUCUAAUUGCTT against Klhl12, for which the z-score was 0.0684. Consider GGCUUUAUCAGAUCCAACCTT against Tmem108, for which the z-score was 2.47 (active). GGCUGUACCAAUCUGACACTT against Pvalb: the z-score was 0.318. Regarding CCUCGUUAUCCUCAUGGGATT against Alppl2, the z-score is 0.649. Turning to GGUUCACAUGUACAUUAAATT against Cracd, the z-score was -0.156. GGAAGACGUAUUUGUACACTT against Ybx1: the z-score was -0.523. On to GGAAAGAGAUUCUCUUCUATT against Nsun2, for which the z-score was -1.2. Turning to CCAUCUUCAGCAGUGGAAATT against Rph3al, the z-score was -1.

Regarding CGUAUUGCCUUAGUGUAUGTT against Olfr433, the z-score is -2.7 (active). Take “GUUCGCUGAACACGUCUUCTT against Hpcal1”: the z-score was 0.549. The figure for GGAGCUUUCAGCUAAGACATT against Rassf4 is 0.671; for GGAAUAUCGGACUUUUUCATT against Mis18bp1 it is 0.635. As to GCUUUAUUAACCCAUCAAATT against Wdr78, the z-score is -0.136. Take GGGUGUACCUUAUGUAUUATT against Prpf4: the z-score is 1.03. On to CCACAGUAUCAUGUAACUATT against Il1a, for which the z-score was -2.23 (active). For GGUCAGAUUCCUGAAAUUATT against Vbp1 the value was -0.807. For the sequence GGAAUUGUCAGGUCUUGAATT against Tmem174, the z-score is -0.311.

Take GGAGAAAUAAAUGACUUGCTT against Zswim2: the z-score was -0.762. As to CCUGGAACAUAGAUGUAUATT against Jmjd4, the z-score was 0.484. The figure for GGGCUAUGUUGUCUCAAAATT against Gsdma2 is 0.861; for GGAGUCCUACGUCAAAGAATT against Pigz it is -0.251. As to GGAGCUUCCACAACUCAUATT against Esd, the z-score was -0.456. GGAUAGUCAUCAACAGAGCTT against Psma7: the z-score was -2.42 (active). Turning to GGGACUGGCACCAUUUGUUTT against Cetn4, the z-score is -0.289.

Take GCCCAGUUUGUCACAAAGCTT against Sorl1: the z-score is -0.276.

In the case of GGGUCUGCUACAUCUUCGGTT against Ino80e, the z-score was 2.27 (active). In the case of GGACAUCUGUGUUAAAUUUTT against Npy1r, the z-score was -0.47.

With GCCUUCCACUACCUUACGUTT against Kcnk3, the z-score was 0.067. GGUUCUUUUAUGGAUGACATT against Prkaa2: the z-score is -0.964. For GGACUUGGAAGUAAUUUUCTT against C230071H18Rik the value was 2.06 (active). With CGUGAAAUAGAUGAUACCUTT against Cdc5l, the z-score was 0.625.

GGAAGAAGCCUUUUGAGUGTT against Peg3: the z-score is 1.39. CGAACAGAGUCUAAUCUCATT against Ptpn1: the z-score is 1.69. Take GAGAAAGAUAAUUACCUGGTT against Tnfrsf22: the z-score was 0.552. Regarding GGAGUUUUGGGUGAUGAUATT against Olfr974, the z-score was -2.41 (active). Consider CCCUCUGGAUGGAUCUUCATT against Fbp2, for which the z-score was -1.3. As for GGCAGGUUUGGUAACCAGATT against Fut1, the z-score was 0.559.

For GCCACAUAAGGUUGUUCCCTT against Gamt, the z-score is 2.9 (active). Regarding GGGUAGGGCAGUCUACUUATT against F2r, the z-score is -0.407. Regarding GGCUUAAGGACAAGAAGAUTT against Gsn, the z-score was -0.747. Turning to GGCAGUGGUUAAAGGUUCCTT against Lrp6, the z-score is 2.27 (active). For CGGACUAUCUCUAUGAAGATT against Tas2r108 the value was -0.587; for GGAACAAAGAGGUGAUGUUTT against Olfr109, -0.949; for GGUUGAUGCCAUGAAGUCCTT against Acyp2, -1.22. As to GGCAUUGGAUCUUCAUUUUTT against Slc18a1, the z-score is 2.35 (active). As to GGUGGAAGAGGAGAGUGAATT against Ncl, the z-score was -0.284.

Turning to GGACUUUCUCUAGGAUCCATT against Slamf8, the z-score was -0.705.

As to GGGUAUGAGUGCAGACUAUTT against Zcchc9, the z-score was 0.803. For CCCAAAAUACAUCAUCAAUTT against Psmc2 the value was -0.444; for GGUUAAACUACAACAGUUGTT against Tmco5, 1.04. Turning to GGCAAAGUGUCCCUCCGAATT against Skint7, the z-score is 2.06 (active).
